KDM5B inhibitor: blocks human KDM5B histone demethylase activity | 220,000 compounds, 2.6% hits | KDM5B demethylase, FDH-coupled NADH fluorescence (FDH is formaldehyde dehydrogenase) | Q9UGL1 | Potency, µM (highest dose often 57.7 µM), usual class: inhibitors; active = well fitted inhibition curve with a large enough effect; note: 0% is about no effect; nearly all actives have a fitted effect of over 70% in size
Target sequence (Q9UGL1 whole entry, looked up): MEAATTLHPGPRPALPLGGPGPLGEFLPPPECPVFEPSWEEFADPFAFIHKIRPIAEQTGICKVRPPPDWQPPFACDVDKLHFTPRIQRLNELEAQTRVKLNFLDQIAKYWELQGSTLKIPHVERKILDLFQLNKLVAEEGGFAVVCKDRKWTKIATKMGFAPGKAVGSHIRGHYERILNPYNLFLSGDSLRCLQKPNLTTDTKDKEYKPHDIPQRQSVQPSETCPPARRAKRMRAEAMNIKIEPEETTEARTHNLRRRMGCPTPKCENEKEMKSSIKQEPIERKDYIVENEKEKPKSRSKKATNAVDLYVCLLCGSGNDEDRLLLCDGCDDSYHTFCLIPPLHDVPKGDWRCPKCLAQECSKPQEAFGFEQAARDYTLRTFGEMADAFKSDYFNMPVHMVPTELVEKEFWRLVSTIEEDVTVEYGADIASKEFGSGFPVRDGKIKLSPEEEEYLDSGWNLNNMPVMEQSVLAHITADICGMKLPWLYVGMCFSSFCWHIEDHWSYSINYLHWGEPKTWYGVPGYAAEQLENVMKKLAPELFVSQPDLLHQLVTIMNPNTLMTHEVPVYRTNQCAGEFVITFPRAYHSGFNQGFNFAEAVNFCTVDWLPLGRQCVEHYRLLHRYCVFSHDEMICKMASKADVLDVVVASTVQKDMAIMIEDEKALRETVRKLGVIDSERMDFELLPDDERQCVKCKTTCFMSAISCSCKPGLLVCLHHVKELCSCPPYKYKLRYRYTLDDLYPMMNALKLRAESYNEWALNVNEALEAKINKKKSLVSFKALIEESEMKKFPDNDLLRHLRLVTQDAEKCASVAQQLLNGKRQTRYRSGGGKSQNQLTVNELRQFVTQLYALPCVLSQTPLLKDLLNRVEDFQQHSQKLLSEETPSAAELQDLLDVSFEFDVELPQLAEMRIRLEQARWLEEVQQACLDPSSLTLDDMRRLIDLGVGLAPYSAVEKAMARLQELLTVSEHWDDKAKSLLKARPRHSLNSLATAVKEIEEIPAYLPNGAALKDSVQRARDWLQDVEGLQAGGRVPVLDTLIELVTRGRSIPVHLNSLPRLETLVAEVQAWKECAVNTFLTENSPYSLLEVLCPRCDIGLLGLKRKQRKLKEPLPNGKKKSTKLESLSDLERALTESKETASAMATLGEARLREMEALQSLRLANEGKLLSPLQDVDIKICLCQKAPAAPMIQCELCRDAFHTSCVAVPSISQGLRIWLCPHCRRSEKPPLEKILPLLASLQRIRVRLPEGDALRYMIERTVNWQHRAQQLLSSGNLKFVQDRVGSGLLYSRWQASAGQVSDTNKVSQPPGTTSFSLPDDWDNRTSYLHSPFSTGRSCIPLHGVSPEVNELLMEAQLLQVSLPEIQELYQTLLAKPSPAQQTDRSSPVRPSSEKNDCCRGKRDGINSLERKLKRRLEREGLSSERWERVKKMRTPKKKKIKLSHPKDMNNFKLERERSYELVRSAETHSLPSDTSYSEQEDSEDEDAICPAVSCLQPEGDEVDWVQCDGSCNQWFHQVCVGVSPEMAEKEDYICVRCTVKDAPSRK
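Here, H3K4me3 peptide (12.5 µM in substrate mix) is demethylated by KDM5BΔAP, 200 nM final, after 10 min compound exposure. Formaldehyde product is coupled through FDH (0.25 U/mL in mix) to NADH fluorescence; 30-min ΔRFU feeds dose-response curves.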
Active calls of the source: *; i = inactive. Shown is part of a subset that was picked to be rich in hits. Potency is the fitted concentration of half-maximal effect.

SMILES	KDM5B inhibitor
COc1ccc(CNC(=O)c2c(C)noc2-c2ccc(OC(F)(F)F)cc2)cc1	i
COCC(=O)Nc1ccc(-c2noc([C@@H]3CCCN3Cc3cccnc3)n2)cn1	i
O=C(Nc1cccc(C(F)(F)F)c1)C1CC2CCC1C2 (centres undefined)	i
COc1ccc(C(=O)NC2CCCC2)c(OC)c1	i
O=C(CCc1nc(CSc2n[nH]c(-c3cccc(F)c3)n2)no1)Nc1ccc2ccccc2c1	i
c1ccc(-c2cnc(Nc3ccc4c(c3)OCCO4)c3c2CCO3)cc1	40µM*
O=C(NCc1ccc(F)cc1)c1nc(-c2cccc(F)c2)c2cnccn12	i
CCOc1ccc(NC(=O)Cn2ccn3nc(-c4ccccc4)c(CO)c3c2=O)cc1	i
CC(C)n1cc2cc(C(=O)NCc3cccnc3)sc2c1	25µM*
CCn1nc(CC(C)C)cc1C(=O)N1C[C@@H](NC(C)=O)[C@H](C(C)C)C1	35µM*
COc1ccccc1C(=O)N1CCC2(CC1)CC(N(C1CC1)S(C)(=O)=O)CCO2 (centres undefined)	i
O=C(NCCc1ccc(Cl)cc1)c1nc(-c2cccc(C(F)(F)F)c2)c2cnccn12	32µM*
CN(Cc1cccnc1)C(=O)CC1C(=O)NCCN1Cc1ccc(-c2ccccc2)cc1 (centres undefined)	i
Cc1ccc(C(=O)NC2CCN(c3cc(-c4cccs4)[nH]n3)C2)cc1F (centres undefined)	4µM*
O=C(c1cc(F)ccc1F)N1CC(Oc2ccc(-c3nc(-c4ccccc4)no3)cc2)C1	i
O=c1c2nc(-c3ccsc3)ccc2ncn1-c1ccc(F)cc1F	35µM*
CC(C)c1noc(-c2cccn3c(CNC(=O)c4c(F)cccc4Cl)nnc23)n1	16µM*
Cc1ccc(-c2nc3c4c(-c5ccccc5)c(-c5ccccc5)oc4ncn3n2)cc1	i
CN(C)C[C@@H]1CN(S(C)(=O)=O)C[C@H]1NC(=O)Cn1c(=O)oc2ccccc21	i
COc1ccc(-c2noc([C@@H]3CCCN3C(=O)c3ccncc3)n2)cc1OC	i
N#Cc1cccc(CN(Cc2cccc(C#N)c2)[C@@H]2CO[C@H](CNC(=O)c3ccccc3)[C@H]2O)c1	i
Cc1ccccc1-c1nc2scc(CCNC(=O)C(=O)Nc3cc(F)ccc3F)n2n1	i
Cc1noc(C)c1-c1cc2cc(CNC(C)C)oc2c(NC2CCN(C)CC2)n1	i
COc1cc(Nc2c(C#N)cnc3c(OC)cccc23)cc(OC)c1OC	i
O/N=C/c1ccc(OCc2ccc(Cl)c(Cl)c2)cc1	i
SMILES	KDM5B inhibitor
Cc1nn2c(c1-c1ccccc1[S+](C)(=O)[O-])N(CCCc1ccccc1)CCC2	25µM*
CCN(CC)Cc1nc(C2(O)CCN(C(=O)COc3ccccc3)CC2)cs1	i
CC(C)(C)c1nc(C(=O)N2CCN(c3ncccn3)CC2)n2ccncc12	79µM*
CCn1nccc1C(=O)N1CCCn2ccnc2C1c1cnn(C)c1 (centres undefined)	i
C#CCNC(=O)c1ccc2ccccc2n1	i
Fc1ccc(OCCc2noc(C3CCCCN3)n2)cc1 (centres undefined)	i
CCOCC(=O)Nc1ccc(-c2cn3c(C)csc3n2)cc1	i
COc1cccc(CCNC(=O)c2c(C)noc2-c2cc(OC)c(OC)c(OC)c2)c1	28µM*
CC(C)c1noc(C2CCCN(S(=O)(=O)c3cccs3)CCC(=O)NCC2)n1 (centres undefined)	i
COc1ccccc1NC(=O)CSc1nc(C)cc(C)c1C(=O)Nc1ccccc1	i
Cc1ccc(C)c(C(=O)N2CCN(c3ncccn3)CC2)c1	i
C[S+](=O)([O-])N1CC2(CCCN2CC2CCCCC2)Cc2ccccc21 (centres undefined)	i
CN(Cc1cccnc1)Cc1nc(C2(O)CCN(C3CCC3)CC2)cs1	i
Cn1cc(C=O)c(-c2ccc3c(c2)OCCCO3)n1	i
Cc1nc2c(=O)n(-c3ccc(F)cc3F)nc(C)c2s1	i
CSc1cccc(NC(=O)Cn2nc3n(c2=O)CCCC3)c1	i
COC(=O)[C@@H]1Cc2c([nH]c3ccccc23)C2CCC(=O)N21 (some centres undefined)	i
COc1ccc(C(=O)C(C)OC(=O)c2ccc(OCC(N)=O)cc2)cc1 (centres undefined)	i
CSc1ccc(NC(=O)c2cc3c(s2)CN(C2CC2)C3)cc1	22µM*
CC1=C(C(=O)OCC2CCCCC2)C(c2ccc(F)cc2F)CC(=O)N1 (centres undefined)	i
CCOC(=O)CNC(=O)CC(c1cc(OC)c(OC)c(OC)c1)N1Cc2ccccc2C1=O (centres undefined)	i
O=C(NCCN1C(=O)S/C(=C\c2ccccc2F)C1=O)C1CC(=O)N(Cc2ccccc2)C1 (centres undefined)	i
CC(CNC(=O)c1ccco1)c1ccccc1 (centres undefined)	i
CCOCCN1C[C@]23C=C[C@H](O2)C(C(=O)N2CCC(F)(F)CC2)C3C1=O (some centres undefined)	i
C#CCOC(=O)c1cc(Cl)c(=O)n(Cc2ccc(Cl)cc2Cl)c1	i
SMILES	KDM5B inhibitor
CCOCCn1c(=O)[nH]c2cc(C(=O)NCCN3CCOC3=O)ccc21	i
Cn1ncc2c(C(=O)N3CCCC3)cc(C(C)(C)C)nc21	i
CC#CCn1cc2c3c(cccc31)[C@H](CC(C)C)N[C@H](C(=O)NCCNC(C)=O)C2	32µM*
CCNc1ncnc2sc3c(c12)CCN(Cc1ccncc1)C3	25µM*
COc1ccc(CNC(=O)Cn2cccc2-c2nc(-c3ccc4c(c3)OCO4)no2)cc1OC	i
COc1cc(NC(=O)N[C@H]2CO[C@H]3[C@@H]2OC[C@@H]3Nc2nccc(-c3ccc(-c4ccccc4)cc3)n2)cc(OC)c1	i
CCCCCCC(=O)N1CCCC(c2nc(-c3cccc(OC)c3)no2)C1 (centres undefined)	i
CN(C(=O)CSc1nc2nc[nH]c2c(=O)[nH]1)c1ccc(F)cc1	i
COc1cc(NS(=O)(=O)c2ccccc2Br)c(C(=O)O)cc1OC	i
Cc1c(C(=O)N2CC(C)OC(C)C2)[nH]c2ccc(Br)cc12 (centres undefined)	i
CCCc1nc2ccccc2n2c(-c3ccc(C)cc3)c3c(=O)n(C)c(=O)n(C)c3c12	i
Cc1ccccc1C1=CCN(c2ncc(NC(=O)c3ccc(Cl)cc3)cc2C(=O)O)CC1	i
COc1ccc(-c2ccc3ncc(Nc4cc(F)ccc4OC)n3n2)cn1	i
CC(C)(C)c1ccc(NC(=O)O[C@@H]2CO[C@H]3[C@@H]2OC[C@@H]3Nc2nccc(C(C)(C)C)n2)cc1	i
COc1ccccc1-c1cc(N2CCN(c3ccccn3)CC2)c2onc(C)c2n1	i
O=C(O)CCc1conc1-c1cccc(F)c1	i
O=C(N[C@H]1C[C@@H]2OCC[C@H]12)c1cccnc1SCCc1ccccc1	i
CC(C)NC[C@H]1O[C@@H](CO)[C@@H](O)[C@H]1N1CCN(c2ccccn2)CC1	25µM*
COC(=O)c1ccccc1NC(=O)N(Cc1ccc(C)cc1)Cc1cccn1-c1nnc(N2CCCC2=O)s1	i
CCCN(CCC)Cc1c(C)[nH]c2ccc(Br)cc2c1=O	i
CN(C)C(=O)c1cc2c(s1)CCC(C(=O)N1CCN(c3ccccc3)CC1)C2 (centres undefined)	i
CC(C)Oc1cccc(-c2nc(C(=O)N(C)Cc3ccccc3)cs2)c1	i
O=C(CCNC(=O)c1ccc(Cl)cc1)NCc1ccc(C(F)(F)F)cc1	i
CS(=O)(=O)Cc1ccc(C(=O)OCc2ccc(C#N)cc2F)cc1	i
Cc1ccc2c(=O)[nH]c(Cc3ccccc3C(=O)O)nc2c1	i
C[S+](=O)([O-])c1ccc(-c2cc3c(cn2)CN(Cc2ccccc2)CCN3)cc1	28µM*
O=C(c1ccccc1)N1CCc2nnc(C3CC3)n2CC1	i
O=C1Nc2ccccc2CCC1n1nc(-c2ccc(Cl)cc2)ccc1=O (centres undefined)	i

Assay outcomes deposited in PubChem by National Center for Advancing Translational Sciences (NCATS).
